The values that follow come from article PMC11062922 (Nature Chemical Biology, 2023).

Common to all, as to parameters: species or system human, MV4-11 + K-562 + COLO205 + SK-N-BE2 + OVCAR-8
One assay relates to ROCK1. As to conditions: read-out: apparent Kd; compound concentrations: 100 nM and 1000 nM (sheet 'Samples'), CATDS: 0.43789550307339298; n = 1.
The subject of another assay is ROCK2. To be noted: read-out: apparent Kd; compound concentrations: 100 nM and 1000 nM (sheet 'Samples'), CATDS: 0.58263169675533599; n = 1.
In another assay the test system is PLK1. As to conditions: read-out: apparent Kd; compound concentrations: 100 nM and 1000 nM (sheet 'Samples'), CATDS: 1; n = 1.

In the case of `CN(C)CCCn1c(-c2nonc2N)nc2cnccc21` [SB-751399-B], the potency estimated from few doses is 1470 nM in the assay with ROCK1 and 821 nM in the assay on ROCK2.

In the case of `NC(=O)c1sc(-n2cnc3ccccc32)cc1OCc1ccccc1Br` [GSK1023156A], the potency estimated from few doses in the assay with PLK1 was 814 nM.
